Data taken from PubChem BioAssay (NCATS).
Inconclusive results are not listed. A number with no mark means an inactive call. Active and inactive are the calls of the source. Calls come from the whole dose curve; as a rule, active = well fitted inhibition curve with a large enough effect; inconclusive = small, poorly fitted or top-dose-only effect; inactive = no such curve, though single readings can be large or run the other way.

Assay: NS1 protein of Zika virus - qHTS assay to identify small molecule inhibitors in human HEK 293 cells (AID 1347053); note: nearly all actives have a fitted effect of over 55% in size;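 for activity change, negative = inhibition: plate controls were infected untreated cells for no effect and uninfected cells for full effect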
Details: HEK293 ZIKV MR766 infection, NS1 TR-FRET, 24 h; series mostly up to 46.1 µM; activity change, negative = inhibition: at the top concentration
Description: National Center for Advancing Translational Sciences [NCATS]
Johns Hopkins University School of Medicine
The non-structural 1 (NS1) protein of zika virus is known to associate with the viral replication complex. This cell-based TR-FRET ZIKV NS-1 assay measures the increased NS-1 protein in human HEK 293 cells after a 24-hour Zika virus infection by a TR-FRET assay readout. A decrease in the Time-resolved fluorescence energy transfer (TR-FRET) signal in this assay by small molecule treatment indicates an inhibitory effect of the small molecule on the expression of Zika virus NS1 correlating with Zika virus replication.
HEK 293 cells were cultured in EMEM (ATCC, Cat. # 30-2003) medium with 10% fetal bovine serum (GE healthcare Life Sciences, Cat. # SH30071.03), and 1% Pen/Strep (Gibco, Cat. # 15140-122). Cells were seeded in the assay plate and incubated at 37 C with 5% CO2 for 20 hours. Compounds were added to cells and incubated for one hour before addition of ZIKV MR766 strain solution to cells (MOI = 0.5). After an incubation at 37 C for 24 hours, the reagent mixture of TR-FRET ZIKV NS1 assay using two anti-ZIKV NS1 antibodies was added to assay plates. The TR-FRET signals in assay plates were measured using an Envision plate reader (PerkinElmer). Data were normalized by using the cell-containing wells without ZIKV as a negative control (0% NS-1) and wells containing ZIKV infected cells as a positive control (100% NS-1 level).
Potency is the fitted concentration of half-maximal effect.

In order of falling “activity change, negative = inhibition” value:
1. NC(=O)CN1CC(O)CC1=O (stereo not given)  9.33%
2. COc1cccc2c1[C@]13CCN(CC4CC4)[C@H](C2)[C@]1(OC)CCC(=O)C3  7.37%
3. CC(=CCCC1=CCC(C2=CC(=O)OC2O)OC1O)CCC1=C(C)CCCC1(C)C (stereo not given)  7.29%
4. c1ccc2sc(C3(N4CCCCC4)CCCCC3)cc2c1  3.91%
5. CC(C)(O)C(=O)Nc1ccc([N+](=O)[O-])c(C(F)(F)F)c1  3.41%
6. CCOP(=O)(OCC)C(C)NC(=O)N(CCCl)N=O (stereo not given)  2.74%
7. O=C(O)CNC(=O)c1c(O)c2ccccc2n(Cc2ccccc2)c1=O  1.93%
8. CCOC(=O)c1c(C(C#N)=CN)c2ccc(Cl)c(Cl)c2n1C  1.54%
9. S=C(NC1CCCCC1)N1CCC(c2cnc[nH]2)CC1  1.34%
10. Fc1cc(Br)ccc1CBr  0.737%
11. O=C(Oc1ccc([N+](=O)[O-])cc1)N1CCC(C(O)(c2ccc3c(c2)OCO3)c2ccc3c(c2)OCO3)CC1  0.147%
12. CCCN1CCO[C@@H]2c3cc(O)ccc3OC[C@H]21  -0.157%
13. CNCCc1c[nH]c2ccc(O)cc12  -0.289%
14. C[C@]12CC[C@H]3[C@@H](CCC4=CC(=O)CC[C@@]43C)[C@H]1CC[C@H]2O  -0.698%
15. CC(=O)Nc1ccc(OC[C@](C)(O)C(=O)Nc2ccc([N+](=O)[O-])c(C(F)(F)F)c2)cc1  -1.26%
16. CCCCc1ccc(C(=O)O)nc1  -2.04%
17. C[C@]12CC[C@H](O)CC1=CC[C@H]1[C@H]3CCC(=O)[C@@]3(C)CC[C@@H]12  -2.83%
18. Cc1cc(O)ccc1Cl  -3.08%
19. CC(C)(C)NC[C@H](O)c1ccc(O)cc1Cl  -3.97%
20. NCCc1c[nH]c2ccccc12  -5.19%
21. O=C(O)[C@@H]1CCN1  -5.97%
22. O=C1CCC[C@@H]2[C@H]3CCCN4CCC[C@@H](CN12)[C@@H]34  -6.81%
23. C[C@](O)(COc1ccc(C#N)cc1)C(=O)Nc1ccc(C#N)c(C(F)(F)F)c1  -9.33%
24. COc1cc(C(O)CN)ccc1O (stereo not given)  -12.4%
25. O=C(O)C(Cl)Cl  -13.7%
26. NC(N)=NOCCC(N)C(=O)O (stereo not given)  -15.7%
27. NCCc1c[nH]c2ccc(O)cc12  -26.5%

In order of rising “activity change, negative = inhibition” value:
1. CCO/N=C(\CC)C1=C(O)CC(c2c(C)cc(C)cc2C)CC1=O (stereo not given)  -13.2% [at 92.8 µM]
2. O=[N+]([O-])c1c(Cl)c(Cl)cc(Cl)c1Cl  -8.43% [at 92.8 µM]
3. Oc1ccc2c3c1O[C@H]1[C@@H](O)C=C[C@H]4[C@@H](C2)NCC[C@@]341  -8.37% [at 92.8 µM]
4. Nc1ccc(N=Nc2ccccc2)cc1  13.9% [at 92.8 µM]
5. c1cc2ccc3cccc4ccc(c1)c2c34  14% [at 92.8 µM]
6. ClC1=C(Cl)[C@]2(Cl)[C@@H]3[C@@H]4C[C@@H]([C@H]5O[C@@H]45)[C@@H]3[C@@]1(Cl)C2(Cl)Cl  31.1% [at 92.8 µM]
7. O=C(O)COc1nc(Cl)c(Cl)cc1Cl  53.4% [at 92.8 µM]
8. CCOP(=O)(NC(C)C)Oc1ccc(SC)c(C)c1 (stereo not given)  100% [at 92.8 µM]

In the case of O=c1[nH]c2ccc(Cl)cc2c(N[C@@H]2CN3CCC2CC3)c1-c1nc2ccccc2[nH]1, the Potency is reported as 52.6 nM (active).
In the case of CC(Cc1ccc(O)cc1)NCC(O)c1cc(O)cc(O)c1 (stereo not given), the Potency is reported as “inactive”.
With N=c1c2c(-c3ccccc3)c(-c3ccccc3)n(Cc3ccccc3)c2ncn1C1CCC(O)CC1 (stereo not given) the Potency was 26400 nM (active).
With COC1=CC(C)=C[C@@H](C)[C@@H](O)[C@@H](C)CC(C)=CC=C[C@H](OC)[C@H]([C@@H](C)[C@@H](O)[C@H](C)[C@@]2(O)C[C@@H](O)[C@H](C)[C@@H](C(C)C)O2)OC1=O the Potency was 1.2 nM (active).
With CCCCCC[C@H]1C(=O)O[C@H](C)[C@H](NC(=O)c2cccc(NC=O)c2O)C(=O)O[C@@H](C)[C@@H]1OC(=O)CC(C)C the Potency was 2960 nM (active).
